# Source: paper PMC7862700, “An all-to-all approach to the identification of sequence-specific readers for epigenetic DNA modifications on cytosine”
# Assays:
# Test in all cases: DAPPL (digital affinity profiling via proximity ligation, sequencing); 10 mM Tris-HCl pH 7.5, 50 mM NaCl, 1 mM DTT, 4% glycerol, room temperature, 30 min; GST-TFs on glutathione beads, 16-mer random dsDNA library, 0.1% formaldehyde crosslink after washing; high values mean tight binding
# FLI1 = target: T1, FLI1 (Homo sapiens, UniProt Q01543 1-452); details: protein: recombinant; tags: N-terminal GST; dsDNA, one strand shown
# T1 sequence: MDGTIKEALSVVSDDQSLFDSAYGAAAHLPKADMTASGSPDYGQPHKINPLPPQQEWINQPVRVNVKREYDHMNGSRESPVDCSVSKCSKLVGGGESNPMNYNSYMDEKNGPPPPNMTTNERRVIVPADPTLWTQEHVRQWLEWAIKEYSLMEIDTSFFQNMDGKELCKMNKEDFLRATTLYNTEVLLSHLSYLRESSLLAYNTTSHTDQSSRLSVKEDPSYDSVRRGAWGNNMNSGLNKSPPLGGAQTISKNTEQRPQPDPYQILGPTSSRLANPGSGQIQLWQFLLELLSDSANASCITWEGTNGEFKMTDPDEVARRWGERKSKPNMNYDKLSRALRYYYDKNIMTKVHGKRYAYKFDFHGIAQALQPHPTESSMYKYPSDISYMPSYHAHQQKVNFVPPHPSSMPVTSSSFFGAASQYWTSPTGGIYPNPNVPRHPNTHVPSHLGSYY
# Outline: (§1)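 Pools of DNA-barcoded human transcription factors, expressed in yeast as GST fusions on glutathione beads and combined with a tag-only sample, were incubated with 200 nmole of a 16-mer random double-stranded DNA library. Incubation took 30 min at room temperature in Tris/NaCl/DTT/glycerol buffer and was followed by washing, 0.1% formaldehyde crosslinking, proximity ligation (BsaI/T4 ligase, 1 h, 37 °C), PCR amplification and sequencing on an Illumina NextSeq500. Binding signal is the ratio of a hexamer's read frequency for a factor to its frequency for the tag-only sample.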
# ELK1 = target: T2, ELK1 (Homo sapiens, UniProt P19419 1-428); details: protein: recombinant; tags: N-terminal GST; dsDNA, one strand shown
# T2 sequence: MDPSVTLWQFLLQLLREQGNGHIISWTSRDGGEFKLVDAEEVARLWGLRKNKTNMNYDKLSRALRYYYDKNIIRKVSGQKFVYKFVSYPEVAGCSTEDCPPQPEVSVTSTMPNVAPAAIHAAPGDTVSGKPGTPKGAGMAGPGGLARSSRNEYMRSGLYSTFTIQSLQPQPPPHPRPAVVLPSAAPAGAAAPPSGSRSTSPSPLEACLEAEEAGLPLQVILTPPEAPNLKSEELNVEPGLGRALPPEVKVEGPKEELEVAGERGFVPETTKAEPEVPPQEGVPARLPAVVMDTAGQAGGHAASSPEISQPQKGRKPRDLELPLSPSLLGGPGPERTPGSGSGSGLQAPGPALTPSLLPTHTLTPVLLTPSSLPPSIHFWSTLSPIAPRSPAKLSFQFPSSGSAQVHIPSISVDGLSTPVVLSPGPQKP
# Outline: as §1
# GABPA = target: T3, GABPA (Homo sapiens, UniProt Q06546 1-454); details: protein: recombinant; tags: N-terminal GST; dsDNA, one strand shown
# T3 sequence: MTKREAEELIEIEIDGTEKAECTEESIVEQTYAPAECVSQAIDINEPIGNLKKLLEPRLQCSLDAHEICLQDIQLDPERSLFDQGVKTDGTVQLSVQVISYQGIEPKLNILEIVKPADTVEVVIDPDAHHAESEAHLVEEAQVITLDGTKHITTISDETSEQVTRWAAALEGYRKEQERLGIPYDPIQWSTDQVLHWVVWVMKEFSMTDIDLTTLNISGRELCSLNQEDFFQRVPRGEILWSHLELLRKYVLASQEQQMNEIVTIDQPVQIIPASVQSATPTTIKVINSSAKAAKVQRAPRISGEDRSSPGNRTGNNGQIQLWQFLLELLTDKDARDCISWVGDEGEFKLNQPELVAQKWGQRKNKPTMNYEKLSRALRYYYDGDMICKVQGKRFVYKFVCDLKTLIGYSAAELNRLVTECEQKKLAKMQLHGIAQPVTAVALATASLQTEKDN
# Outline: as §1
# ERG = target: T4, ERG (Homo sapiens, UniProt P11308 1-479); details: protein: recombinant; tags: N-terminal GST; dsDNA, one strand shown
# T4 sequence: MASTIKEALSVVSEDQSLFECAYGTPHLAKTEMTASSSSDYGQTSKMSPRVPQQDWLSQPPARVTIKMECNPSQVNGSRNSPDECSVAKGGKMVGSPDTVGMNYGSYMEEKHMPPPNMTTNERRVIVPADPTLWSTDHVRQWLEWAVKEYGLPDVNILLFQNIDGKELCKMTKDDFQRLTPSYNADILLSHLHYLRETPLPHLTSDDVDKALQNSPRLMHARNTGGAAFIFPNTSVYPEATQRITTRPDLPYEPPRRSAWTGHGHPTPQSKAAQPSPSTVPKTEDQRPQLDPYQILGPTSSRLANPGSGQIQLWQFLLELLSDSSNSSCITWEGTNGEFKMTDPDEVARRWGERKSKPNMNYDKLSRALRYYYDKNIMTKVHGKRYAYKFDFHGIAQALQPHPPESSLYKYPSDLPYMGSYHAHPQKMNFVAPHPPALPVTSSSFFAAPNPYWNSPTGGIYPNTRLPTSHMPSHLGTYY
# Outline: as §1
# ELF1 = ELF1 (Homo sapiens, UniProt P32519 1-619); details: protein: recombinant; tags: N-terminal GST; dsDNA, one strand shown
# Sequence of ELF1 (P32519 whole entry): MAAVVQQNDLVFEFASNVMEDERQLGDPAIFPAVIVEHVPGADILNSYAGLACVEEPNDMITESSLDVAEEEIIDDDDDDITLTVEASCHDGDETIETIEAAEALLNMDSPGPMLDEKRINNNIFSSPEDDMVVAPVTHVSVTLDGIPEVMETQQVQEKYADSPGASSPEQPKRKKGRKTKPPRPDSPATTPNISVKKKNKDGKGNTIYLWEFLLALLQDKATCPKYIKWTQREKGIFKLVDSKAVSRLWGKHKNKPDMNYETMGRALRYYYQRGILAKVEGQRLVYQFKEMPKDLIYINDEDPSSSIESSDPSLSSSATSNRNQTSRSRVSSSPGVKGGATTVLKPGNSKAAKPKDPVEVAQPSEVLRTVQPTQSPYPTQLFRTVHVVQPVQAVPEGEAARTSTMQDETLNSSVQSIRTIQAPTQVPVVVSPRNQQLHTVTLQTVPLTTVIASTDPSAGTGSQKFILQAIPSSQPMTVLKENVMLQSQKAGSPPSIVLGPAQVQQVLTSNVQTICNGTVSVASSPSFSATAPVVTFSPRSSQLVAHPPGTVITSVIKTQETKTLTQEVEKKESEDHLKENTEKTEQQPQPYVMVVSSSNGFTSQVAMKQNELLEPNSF
# Outline: as §1
# EHF = target: T5, EHF (Homo sapiens, UniProt Q9NZC4 1-300); details: protein: recombinant; tags: N-terminal GST; dsDNA, one strand shown
# T5 sequence: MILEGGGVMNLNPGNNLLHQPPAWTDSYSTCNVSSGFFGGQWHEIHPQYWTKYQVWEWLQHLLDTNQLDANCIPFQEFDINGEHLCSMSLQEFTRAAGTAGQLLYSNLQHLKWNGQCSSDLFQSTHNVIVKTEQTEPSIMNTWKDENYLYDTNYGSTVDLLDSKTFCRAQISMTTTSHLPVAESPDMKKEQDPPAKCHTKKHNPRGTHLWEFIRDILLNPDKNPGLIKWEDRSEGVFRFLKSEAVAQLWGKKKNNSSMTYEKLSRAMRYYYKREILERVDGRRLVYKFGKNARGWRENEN
# Outline: as §1
# SPI1 = SPI1 (Homo sapiens, UniProt P17947 1-270); details: protein: recombinant; tags: N-terminal GST; dsDNA, one strand shown
# Outline: as §1
# SPIB = SPIB (Homo sapiens, UniProt Q01892 1-262); details: protein: recombinant; tags: N-terminal GST; dsDNA, one strand shown
# Sequence of SPIB (Q01892 whole entry): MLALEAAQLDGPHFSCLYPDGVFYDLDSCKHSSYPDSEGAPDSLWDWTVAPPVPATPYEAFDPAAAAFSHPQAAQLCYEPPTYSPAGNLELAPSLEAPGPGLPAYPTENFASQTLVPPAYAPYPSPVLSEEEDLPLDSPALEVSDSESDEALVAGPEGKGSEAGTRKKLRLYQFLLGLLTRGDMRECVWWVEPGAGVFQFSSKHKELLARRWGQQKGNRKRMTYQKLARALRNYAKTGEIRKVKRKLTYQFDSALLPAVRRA
# Outline: as §1
# ELK3 = target: T6, ELK3 (Homo sapiens, UniProt P41970 1-407); details: protein: recombinant; tags: N-terminal GST; dsDNA, one strand shown
# T6 sequence: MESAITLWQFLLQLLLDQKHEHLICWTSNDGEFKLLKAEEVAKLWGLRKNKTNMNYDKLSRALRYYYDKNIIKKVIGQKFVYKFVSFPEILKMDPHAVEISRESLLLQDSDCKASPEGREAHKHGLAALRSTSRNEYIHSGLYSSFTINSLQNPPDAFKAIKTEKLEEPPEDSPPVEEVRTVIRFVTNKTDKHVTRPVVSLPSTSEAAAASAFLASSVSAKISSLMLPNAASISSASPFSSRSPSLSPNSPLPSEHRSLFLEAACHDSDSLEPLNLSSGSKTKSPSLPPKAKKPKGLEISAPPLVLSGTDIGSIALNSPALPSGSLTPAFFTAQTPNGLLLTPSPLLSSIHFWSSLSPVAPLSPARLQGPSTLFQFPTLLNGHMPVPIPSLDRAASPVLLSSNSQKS
# Outline: as §1
# FEV = target: T7, FEV (Homo sapiens, UniProt Q99581 1-238); details: protein: recombinant; tags: N-terminal GST; dsDNA, one strand shown
# T7 sequence: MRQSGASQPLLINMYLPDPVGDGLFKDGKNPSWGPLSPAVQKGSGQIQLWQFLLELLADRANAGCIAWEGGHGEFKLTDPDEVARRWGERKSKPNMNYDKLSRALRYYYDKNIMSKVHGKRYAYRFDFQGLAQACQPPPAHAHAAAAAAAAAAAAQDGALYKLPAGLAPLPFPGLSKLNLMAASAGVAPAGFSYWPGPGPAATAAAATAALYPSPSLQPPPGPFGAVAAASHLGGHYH
# Outline: as §1
# ETV5 = ETV5 (Homo sapiens, UniProt P41161 1-510); details: protein: recombinant; tags: N-terminal GST; dsDNA, one strand shown
# Sequence of ETV5 (P41161 whole entry): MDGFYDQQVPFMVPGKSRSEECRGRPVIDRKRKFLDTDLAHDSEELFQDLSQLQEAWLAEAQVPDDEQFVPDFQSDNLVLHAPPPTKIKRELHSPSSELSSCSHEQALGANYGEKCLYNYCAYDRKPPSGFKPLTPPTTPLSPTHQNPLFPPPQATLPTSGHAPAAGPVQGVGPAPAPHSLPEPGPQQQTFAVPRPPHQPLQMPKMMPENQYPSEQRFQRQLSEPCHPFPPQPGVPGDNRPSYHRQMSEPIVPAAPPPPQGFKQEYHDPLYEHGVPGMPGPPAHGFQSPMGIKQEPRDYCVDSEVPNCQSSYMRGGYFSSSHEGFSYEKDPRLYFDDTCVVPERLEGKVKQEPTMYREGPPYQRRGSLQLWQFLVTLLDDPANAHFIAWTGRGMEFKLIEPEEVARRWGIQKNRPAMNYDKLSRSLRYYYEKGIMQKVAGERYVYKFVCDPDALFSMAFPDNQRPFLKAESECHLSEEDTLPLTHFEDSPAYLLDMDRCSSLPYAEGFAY
# Outline: as §1
# HSF1 = HSF1 (Homo sapiens, UniProt Q00613 1-529); details: protein: recombinant; tags: N-terminal GST; chain copies: 3; dsDNA, one strand shown
# Sequence of HSF1 (Q00613 whole entry): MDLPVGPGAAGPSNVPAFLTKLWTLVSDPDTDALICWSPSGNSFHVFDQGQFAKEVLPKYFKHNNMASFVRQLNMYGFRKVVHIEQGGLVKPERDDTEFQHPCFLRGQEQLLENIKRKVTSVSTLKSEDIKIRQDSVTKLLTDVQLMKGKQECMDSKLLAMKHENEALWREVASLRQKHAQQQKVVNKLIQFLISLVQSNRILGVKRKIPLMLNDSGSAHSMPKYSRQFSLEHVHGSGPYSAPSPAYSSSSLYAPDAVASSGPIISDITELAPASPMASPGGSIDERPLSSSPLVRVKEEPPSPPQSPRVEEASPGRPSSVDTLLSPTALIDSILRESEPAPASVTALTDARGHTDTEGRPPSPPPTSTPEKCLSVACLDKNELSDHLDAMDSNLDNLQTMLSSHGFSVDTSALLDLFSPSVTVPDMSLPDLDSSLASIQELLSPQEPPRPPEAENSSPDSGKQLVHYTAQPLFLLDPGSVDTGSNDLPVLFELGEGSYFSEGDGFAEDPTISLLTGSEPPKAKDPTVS
# Outline: as §1
# SPIC = target: T8, SPIC (Homo sapiens, UniProt Q8N5J4 1-248); details: protein: recombinant; tags: N-terminal GST; dsDNA, one strand shown
# T8 sequence: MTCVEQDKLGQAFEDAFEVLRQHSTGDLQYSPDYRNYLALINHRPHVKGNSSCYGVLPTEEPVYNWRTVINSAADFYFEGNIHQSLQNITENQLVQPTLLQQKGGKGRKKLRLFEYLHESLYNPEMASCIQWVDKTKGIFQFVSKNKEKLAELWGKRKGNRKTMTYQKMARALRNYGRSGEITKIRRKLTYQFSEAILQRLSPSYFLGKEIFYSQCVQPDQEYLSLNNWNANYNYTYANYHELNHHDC
# Outline: as §1
# ELF4 = ELF4 (Homo sapiens, UniProt Q99607 1-663); details: protein: recombinant; tags: N-terminal GST; dsDNA, one strand shown
# Sequence of ELF4 (Q99607 whole entry): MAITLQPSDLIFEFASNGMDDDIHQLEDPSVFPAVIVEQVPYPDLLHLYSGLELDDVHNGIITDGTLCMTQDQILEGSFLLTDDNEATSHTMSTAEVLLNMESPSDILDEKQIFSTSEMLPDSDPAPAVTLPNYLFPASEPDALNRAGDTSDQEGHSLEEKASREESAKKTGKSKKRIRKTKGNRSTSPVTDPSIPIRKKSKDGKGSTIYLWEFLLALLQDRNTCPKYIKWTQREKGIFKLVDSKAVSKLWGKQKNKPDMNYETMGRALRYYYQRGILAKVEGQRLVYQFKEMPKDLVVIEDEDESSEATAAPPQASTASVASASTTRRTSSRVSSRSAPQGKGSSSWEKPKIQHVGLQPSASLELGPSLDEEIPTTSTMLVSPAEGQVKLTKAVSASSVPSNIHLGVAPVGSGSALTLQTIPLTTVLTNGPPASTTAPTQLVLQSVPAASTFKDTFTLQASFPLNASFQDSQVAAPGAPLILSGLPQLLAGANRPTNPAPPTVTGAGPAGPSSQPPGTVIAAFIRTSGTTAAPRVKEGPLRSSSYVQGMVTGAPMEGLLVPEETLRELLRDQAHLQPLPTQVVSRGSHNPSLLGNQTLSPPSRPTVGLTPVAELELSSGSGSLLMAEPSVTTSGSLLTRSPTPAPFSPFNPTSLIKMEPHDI
# Outline: as §1
# ELK4 = target: T9, ELK4 (Homo sapiens, UniProt P28324-2 1-405); details: protein: recombinant; tags: N-terminal GST; dsDNA, one strand shown
# T9 sequence: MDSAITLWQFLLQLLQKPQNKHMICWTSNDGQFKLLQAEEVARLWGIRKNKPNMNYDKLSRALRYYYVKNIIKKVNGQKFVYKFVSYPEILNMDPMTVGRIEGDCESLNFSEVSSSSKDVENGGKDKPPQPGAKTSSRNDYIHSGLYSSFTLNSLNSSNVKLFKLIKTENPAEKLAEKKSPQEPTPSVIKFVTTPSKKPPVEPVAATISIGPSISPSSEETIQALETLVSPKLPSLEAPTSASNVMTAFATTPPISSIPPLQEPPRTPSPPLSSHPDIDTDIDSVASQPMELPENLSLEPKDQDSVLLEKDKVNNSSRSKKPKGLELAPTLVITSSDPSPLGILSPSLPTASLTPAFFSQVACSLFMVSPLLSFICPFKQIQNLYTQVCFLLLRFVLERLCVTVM
# Outline: as §1
# ETV2 = target: T10, ETV2 (Homo sapiens, UniProt O00321 1-342); details: protein: recombinant; tags: N-terminal GST; dsDNA, one strand shown
# T10 sequence: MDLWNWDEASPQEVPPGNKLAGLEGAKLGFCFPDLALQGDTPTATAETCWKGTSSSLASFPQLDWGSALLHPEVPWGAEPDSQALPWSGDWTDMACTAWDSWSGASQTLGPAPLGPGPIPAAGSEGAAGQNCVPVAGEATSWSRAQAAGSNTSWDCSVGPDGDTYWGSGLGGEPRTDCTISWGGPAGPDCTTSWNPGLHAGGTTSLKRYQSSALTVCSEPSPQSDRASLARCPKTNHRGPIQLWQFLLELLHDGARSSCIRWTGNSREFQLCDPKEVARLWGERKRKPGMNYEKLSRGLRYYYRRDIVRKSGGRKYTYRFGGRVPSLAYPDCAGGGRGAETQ
# Outline: as §1
# ELF3 = target: T11, ELF3 (Homo sapiens, UniProt P78545 1-371); details: protein: recombinant; tags: N-terminal GST; dsDNA, one strand shown
# T11 sequence: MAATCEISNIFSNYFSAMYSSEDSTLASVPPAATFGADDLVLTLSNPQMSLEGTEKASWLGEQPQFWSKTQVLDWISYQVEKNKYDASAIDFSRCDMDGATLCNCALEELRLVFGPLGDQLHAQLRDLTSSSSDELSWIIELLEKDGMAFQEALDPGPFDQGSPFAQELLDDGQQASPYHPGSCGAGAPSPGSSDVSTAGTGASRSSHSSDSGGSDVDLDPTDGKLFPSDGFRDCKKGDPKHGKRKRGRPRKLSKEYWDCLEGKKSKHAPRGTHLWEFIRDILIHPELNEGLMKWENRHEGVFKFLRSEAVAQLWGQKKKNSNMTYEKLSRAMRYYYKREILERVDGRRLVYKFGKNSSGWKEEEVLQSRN
# Outline: as §1
# CRX = CRX (Homo sapiens, UniProt O43186 1-299); details: protein: recombinant; tags: N-terminal GST; dsDNA, one strand shown
# Sequence of CRX (O43186 whole entry): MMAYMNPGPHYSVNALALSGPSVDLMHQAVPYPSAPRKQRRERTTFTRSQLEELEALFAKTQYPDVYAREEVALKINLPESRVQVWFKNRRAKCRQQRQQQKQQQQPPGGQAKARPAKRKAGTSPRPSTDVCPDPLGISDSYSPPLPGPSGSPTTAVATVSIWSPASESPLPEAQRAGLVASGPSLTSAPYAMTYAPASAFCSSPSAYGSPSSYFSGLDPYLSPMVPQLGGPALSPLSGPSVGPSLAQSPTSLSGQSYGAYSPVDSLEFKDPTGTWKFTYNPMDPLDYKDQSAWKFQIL
# Outline: as §1
# ETV1 = ETV1 (Homo sapiens, UniProt P50549 1-477); details: protein: recombinant; tags: N-terminal GST; dsDNA, one strand shown
# Sequence of ETV1 (P50549 whole entry): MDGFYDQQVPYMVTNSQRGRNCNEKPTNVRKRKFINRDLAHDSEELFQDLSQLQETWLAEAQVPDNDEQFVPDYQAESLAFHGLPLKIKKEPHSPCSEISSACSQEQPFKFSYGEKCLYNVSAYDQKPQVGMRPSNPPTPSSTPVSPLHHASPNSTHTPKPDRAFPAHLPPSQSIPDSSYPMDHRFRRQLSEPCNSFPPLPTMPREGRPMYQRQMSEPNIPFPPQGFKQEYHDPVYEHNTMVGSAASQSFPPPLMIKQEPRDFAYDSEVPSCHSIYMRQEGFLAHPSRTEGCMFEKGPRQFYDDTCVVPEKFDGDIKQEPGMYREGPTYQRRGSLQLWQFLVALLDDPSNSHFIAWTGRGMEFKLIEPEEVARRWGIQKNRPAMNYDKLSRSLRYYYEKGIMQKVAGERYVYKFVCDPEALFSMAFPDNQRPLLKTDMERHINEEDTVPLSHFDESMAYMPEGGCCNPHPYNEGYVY
# Outline: as §1
sequence,measurement,setting,value
CGAACA,binding signal,FLI1,"1.09 fold enrichment (6-mer frequency, TF over GST control)"
same,binding signal,ELK1,"1.08 fold enrichment (6-mer frequency, TF over GST control)"
same,binding signal,GABPA,"1.11 fold enrichment (6-mer frequency, TF over GST control)"
same,binding signal,ERG,"1.11 fold enrichment (6-mer frequency, TF over GST control)"
same,binding signal,ELF1,"1.13 fold enrichment (6-mer frequency, TF over GST control)"
same,binding signal,EHF,"1.14 fold enrichment (6-mer frequency, TF over GST control)"
same,binding signal,SPI1,"1.15 fold enrichment (6-mer frequency, TF over GST control)"
same,binding signal,SPIB,"1.19 fold enrichment (6-mer frequency, TF over GST control)"
same,binding signal,ELK3,"1.09 fold enrichment (6-mer frequency, TF over GST control)"
same,binding signal,FEV,"1.06 fold enrichment (6-mer frequency, TF over GST control)"
same,binding signal,ETV5,"1.14 fold enrichment (6-mer frequency, TF over GST control)"
same,binding signal,HSF1,"1.76 fold enrichment (6-mer frequency, TF over GST control)"
same,binding signal,SPIC,"1.11 fold enrichment (6-mer frequency, TF over GST control)"
same,binding signal,ELF4,"1.19 fold enrichment (6-mer frequency, TF over GST control)"
same,binding signal,ELK4,"1.17 fold enrichment (6-mer frequency, TF over GST control)"
same,binding signal,ETV2,"1.22 fold enrichment (6-mer frequency, TF over GST control)"
same,binding signal,ELF3,"1.2 fold enrichment (6-mer frequency, TF over GST control)"
same,binding signal,CRX,"1.1 fold enrichment (6-mer frequency, TF over GST control)"
same,binding signal,ETV1,"1.1 fold enrichment (6-mer frequency, TF over GST control)"
